One may read the AC50 as the concentration giving half of the maximal activity seen.

Records with an inconclusive call do not appear. Active and inactive are the calls of the source. How the source made its calls: active means hit-call score of the fitted dose curve at least 0.9, where 1 is the maximum; inconclusive means response in the unintended direction; inactive means score below 0.9.

Read-out in this assay: HMG-CoA synthase (HMGCS2), HMGCS2 (gene 3158)
Nature of the assay: CLD_HMGCS2_6hr: CellzDirect (CLD) Gene Expression Assay for HMG-CoA synthase (HMGCS2) at 6 hours (AID 2283682).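 Further: actives raise HMGCS2 transcript above the 0.2% DMSO vehicle baseline.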 The protocol:
CLD_6hr is a cell-based, multiplexed-readout assay that uses hepatocyte, a human liver primary cell, with measurements taken at 6 hours after chemical dosing in a 96-well plate.CLD_HMGCS2_6hr is one of 16 assay component(s) measured or calculated from the CLD_6hr assay. It is designed to make measurements of mRNA induction, a form of inducible reporter, as detected with chemiluminescence signals by Quantitative Nuclease Protection Assay (qNPA) technology.Data from the assay component CLD_HMGCS2_6hr was analyzed at the endpoint, CLD_HMGCS2_6hr, in the positive analysis fitting direction relative to DMSO as the negative control and baseline of activity. Using a type of inducible reporter, gain-of-signal activity can be used to understand changes in the reporter gene as they relate to the gene HMGCS2. Furthermore, this assay endpoint can be referred to as a primary readout. To generalize the intended target to other relatable targets, this assay endpoint is annotated to the lyase intended target family, where subfamily is HMG-CoA synthase.
Human hepatocyte cultures were treated daily for two consecutive days with fresh dosing solutions containing appropriate concentrations of the 320 ToxCast chemicals (chemical identities were blinded to CellzDirect and other ToxCast collaborators), vehicle control (0.2% DMSO), and positive control inducers as summarized in Table 1. Due to the large number of treatment groups and chemicals examined, the ToxCast chemicals were divided into two groups (spanning two independent cultures of hepatocytes from separate donor preparations (Hu778: ToxCast plates 1 and 2; Hu776: ToxCast plates 3 and 4). Each preparation of human hepatocyte cultures was treated with respective vehicle control, medium only control, set of six positive controls/reference chemicals for the five hepatic receptor pathways, and a subset of eight of the ToxCast chemicals (indoxacarb, pyrithiobac-sodium, norflurazon, cyhalofop-butyl, methomyl, thiram, acetochlor, and propiconazole). These replicate data, coupled with internal replicates designed within the blinded ToxCast chemical library, provided additional data to evaluate interindividual differences between hepatocyte preparations and their potential impact on chemical profiles.Cell morphology and integrity were evaluated using phase-contrast microscopy as an indicator of hepatocyte cell health (Tyson & Green, 1987). Cultures for each treatment group (i.e., media, vehicle [0.2% DMSO], positive control inducers [multiple concentrations], and the ToxCast chemicals [multiple concentrations]) were observed and cell morphology was assessed relative to vehicle control cultures at each harvest time point (0, 6, 24, or 48 h). […] Images were evaluated at the conclusion of the study to assess changes in cell integrity and account for the effects of chemical exposure on uncharacteristic changes in concentration-dependent gene expression profiles. The results from these determinations of apparent cytotoxicity were annotated (yes/no) alongside the corresponding qNPA data for reference.At the conclusion of each treatment period, hepatocyte cultures (96-well) were washed with 1 volume of HBSS, lysed by addition of 25 ul ArrayPlate lysis buffer (HTG, Tucson, AZ), and 70 ul/well of Denaturation Oil, denatured by incubation at 95C for 10 min, and frozen at approximately -70C until analysis by nuclease protection assay (qNPA) (Roberts et al., 2007). For qNPA analysis, cell lysates were thawed at 50C for approximately 30 min, qNPA probes were added, and samples were incubated at 95C for 10 min to begin the detection process by denaturing the target RNA, dissociating the duplexes and secondary structure hybridization. At the conclusion of the hybridization period, S1 nuclease reagent was added to each sample to digest all nonprotected nucleotides at 50C for 60-90 min. […]
As for `Cc1[nH]c(=O)n(C(C)(C)C)c(=O)c1Cl`, the call was inactive. On the same count and under the same terms, with `CCCN(CCOc1c(Cl)cc(Cl)cc1Cl)C(=O)n1ccnc1` the entry was “inactive”; with `OCCOc1ccccc1`, “inactive”. The same measure, in the same setting: with `COP(=O)(OC)OC=C(Cl)Cl` the entry was “inactive”; with `COC(=O)c1ccccc1CS(=O)(=O)NC(=O)Nc1nc(OC)cc(OC)n1`, “inactive”. Still for that read-out and setting: the value for `CNC(=O)Oc1cccc(N=CN(C)C)c1` was “inactive”. Turning to `CNC(=O)Oc1ccccc1OC(C)C`, the compound was called inactive. For the compound `CC(C)(C)C(O)C(Oc1ccc(Cl)cc1)n1cncn1` (centres undefined), the result was inactive.

Turning to `COc1cc(OC)nc(NC(=O)NS(=O)(=O)c2cc(NC=O)ccc2C(=O)N(C)C)n1`, the compound was called inactive. As to `CCC(C)Nc1c([N+](=O)[O-])cc(C(C)(C)C)cc1[N+](=O)[O-]` (centres undefined), the call was inactive.

For `CCS(=O)(=O)c1cccnc1S(=O)(=O)NC(=O)Nc1nc(OC)cc(OC)n1`, the outcome was inactive. Still for that read-out and setting: the value for `O=C(O)COc1ccc(Cl)cc1Cl` was “inactive”. The same measure, in the same setting: the value for `O=C(O)CCCOc1ccc(Cl)cc1Cl` was “inactive”; that for `O=C1c2ccccc2C(=O)N1SC(Cl)(Cl)Cl` was “inactive”. On the same count and under the same terms, the value for `CNC(=O)/C=C(\C)OP(=O)(OC)OC` was “inactive”; that for `O=C(O)C(F)(F)C(F)(F)C(F)(F)C(F)(F)C(F)(F)C(F)(F)C(F)(F)F` was “inactive”; that for `O=[N+]([O-])/N=C1\NCCN1Cc1ccc(Cl)nc1` was “inactive”. On to `CCN(CC)C(=O)SCc1ccc(Cl)cc1`, for which the outcome was inactive. The same measure, in the same setting: the value for `O=S1OCC2C(CO1)C1(Cl)C(Cl)=C(Cl)C2(Cl)C1(Cl)Cl` (centres undefined) was “inactive”. On the same count and under the same terms, the value for `CNC(=O)CSP(=S)(OC)OC` was “inactive”. Take `CC[C@H](C)[C@H]1O[C@]2(C=C[C@@H]1C)C[C@@H]1C[C@@H](C/C=C(\C)[C@@H](O[C@H]3C[C@H](OC)[C@@H](O[C@H]4C[C@H](OC)[C@@H](O)[C@H](C)O4)[C@H](C)O3)[C@@H](C)/C=C/C=C3\CO[C@@H]4[C@H](O)C(C)=C[C@@H](C(=O)O1)[C@]34O)O2` (tested in a mixture with another compound): the result was inactive. On the same count and under the same terms, with `Oc1cc(Cl)ccc1Oc1ccc(Cl)cc1Cl` the entry was “inactive”; with `Oc1ccc(Cl)cc1Cc1ccccc1`, “inactive”; with `Cc1cc(C)nc(NC(=O)NS(=O)(=O)c2ccccc2C(=O)OC2COC2)n1`, “inactive”. Regarding `O=C(Nc1ccccc1)Nc1cnns1`, the call was inactive. Same read-out and setting: with `[2H]C1([2H])[n+]2ccccc2-c2cccc[n+]2C1([2H])[2H]` the entry was “inactive”. With `CCOCN(C(=O)CCl)c1c(C)cccc1CC`, the call was inactive.

On to `Clc1ccccc1-c1nnc(-c2ccccc2Cl)nn1`, for which the compound was classed as inactive. With `COC(=O)c1ccccc1S(=O)(=O)NC(=O)Nc1nc(C)nc(OC)n1`, the AC50 is 11.7 nM (active). Turning to `CCOc1nc(NC)nc(NC(=O)NS(=O)(=O)c2ccccc2C(=O)OC)n1`, the call was inactive. As to `CCc1ccc(C(=O)NN(C(=O)c2cc(C)cc(C)c2)C(C)(C)C)cc1`, the compound was called inactive. For `N#CN`, the call was inactive. Regarding `O=S(=O)(O)C(F)(F)C(F)(F)C(F)(F)C(F)(F)C(F)(F)C(F)(F)C(F)(F)C(F)(F)F`, the AC50 was 3970 nM (active).

On to `CC1(c2ccc(Oc3ccccc3)cc2)OC(=O)N(Nc2ccccc2)C1=O` (centres undefined), for which the compound was called inactive.

The record behind these values is PubChem BioAssay (EPA / NIEHS).
